ChEMBL document CHEMBL1961873, “Compounds: GSK PKIS; Assays: Nanosyn kinase panel” (2012)

What was measured:
[1] = target: High affinity nerve growth factor receptor (Homo sapiens) (UniProt P04629); conditions: at 1 µM;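 further: each value is the mean percent inhibition of TRKA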
[2] = target: BDNF/NT-3 growth factors receptor (Homo sapiens) (UniProt Q16620); conditions: at 0.1 µM
[3] = target: BDNF/NT-3 growth factors receptor (Homo sapiens) (UniProt Q16620); conditions: at 1 µM
[4] = target: NT-3 growth factor receptor (Homo sapiens) (UniProt Q16288); conditions: at 0.1 µM
Sequence of NT-3 growth factor receptor (Homo sapiens) (Q16288 32-839 limits assumed): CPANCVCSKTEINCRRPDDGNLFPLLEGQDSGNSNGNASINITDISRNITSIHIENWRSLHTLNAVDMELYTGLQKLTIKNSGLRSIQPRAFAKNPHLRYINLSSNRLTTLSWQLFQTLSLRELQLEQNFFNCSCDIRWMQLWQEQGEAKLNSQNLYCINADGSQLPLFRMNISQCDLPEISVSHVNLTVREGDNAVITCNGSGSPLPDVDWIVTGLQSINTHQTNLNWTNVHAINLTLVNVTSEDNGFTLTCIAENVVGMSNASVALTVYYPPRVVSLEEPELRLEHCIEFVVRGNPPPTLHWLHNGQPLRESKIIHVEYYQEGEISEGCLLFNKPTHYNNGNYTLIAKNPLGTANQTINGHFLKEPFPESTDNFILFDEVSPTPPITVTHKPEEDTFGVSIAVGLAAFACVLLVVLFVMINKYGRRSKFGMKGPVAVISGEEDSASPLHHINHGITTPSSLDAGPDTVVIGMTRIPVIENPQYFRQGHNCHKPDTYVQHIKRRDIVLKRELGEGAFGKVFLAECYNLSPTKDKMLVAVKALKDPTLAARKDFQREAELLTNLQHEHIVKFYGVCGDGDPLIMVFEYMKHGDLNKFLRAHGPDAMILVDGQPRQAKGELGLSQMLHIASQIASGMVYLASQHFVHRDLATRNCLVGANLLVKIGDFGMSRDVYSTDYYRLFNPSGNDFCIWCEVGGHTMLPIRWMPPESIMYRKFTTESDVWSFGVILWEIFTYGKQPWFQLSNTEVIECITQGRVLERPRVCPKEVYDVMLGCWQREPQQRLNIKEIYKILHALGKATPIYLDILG

[5] = target: NT-3 growth factor receptor (Homo sapiens) (UniProt Q16288); conditions: at 1 µM
[6] = target: T1, Tyrosine-protein kinase TXK (Homo sapiens) (UniProt P42681); conditions: at 0.1 µM
T1 sequence (whole entry): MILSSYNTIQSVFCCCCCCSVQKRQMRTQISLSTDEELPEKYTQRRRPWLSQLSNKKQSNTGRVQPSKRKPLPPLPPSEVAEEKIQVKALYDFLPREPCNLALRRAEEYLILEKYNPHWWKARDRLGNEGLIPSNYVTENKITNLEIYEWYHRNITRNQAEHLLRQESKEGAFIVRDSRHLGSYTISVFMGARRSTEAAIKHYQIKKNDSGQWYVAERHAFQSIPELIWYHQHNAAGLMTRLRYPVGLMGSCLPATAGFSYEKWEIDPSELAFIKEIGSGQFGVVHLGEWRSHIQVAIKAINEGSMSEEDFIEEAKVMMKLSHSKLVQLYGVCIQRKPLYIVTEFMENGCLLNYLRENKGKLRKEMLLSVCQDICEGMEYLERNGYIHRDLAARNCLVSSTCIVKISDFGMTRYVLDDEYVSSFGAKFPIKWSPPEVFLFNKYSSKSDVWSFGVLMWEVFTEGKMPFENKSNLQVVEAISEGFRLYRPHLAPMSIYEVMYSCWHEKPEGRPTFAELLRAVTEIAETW

[7] = target: T1, Tyrosine-protein kinase TXK (Homo sapiens); conditions: at 1 µM
[8] = target: Non-receptor tyrosine-protein kinase TYK2 (Homo sapiens) (UniProt P29597); conditions: at 0.1 µM;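 further: each value is a mean of the inhibition readings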
Sequence of Non-receptor tyrosine-protein kinase TYK2 (Homo sapiens) (P29597 whole entry): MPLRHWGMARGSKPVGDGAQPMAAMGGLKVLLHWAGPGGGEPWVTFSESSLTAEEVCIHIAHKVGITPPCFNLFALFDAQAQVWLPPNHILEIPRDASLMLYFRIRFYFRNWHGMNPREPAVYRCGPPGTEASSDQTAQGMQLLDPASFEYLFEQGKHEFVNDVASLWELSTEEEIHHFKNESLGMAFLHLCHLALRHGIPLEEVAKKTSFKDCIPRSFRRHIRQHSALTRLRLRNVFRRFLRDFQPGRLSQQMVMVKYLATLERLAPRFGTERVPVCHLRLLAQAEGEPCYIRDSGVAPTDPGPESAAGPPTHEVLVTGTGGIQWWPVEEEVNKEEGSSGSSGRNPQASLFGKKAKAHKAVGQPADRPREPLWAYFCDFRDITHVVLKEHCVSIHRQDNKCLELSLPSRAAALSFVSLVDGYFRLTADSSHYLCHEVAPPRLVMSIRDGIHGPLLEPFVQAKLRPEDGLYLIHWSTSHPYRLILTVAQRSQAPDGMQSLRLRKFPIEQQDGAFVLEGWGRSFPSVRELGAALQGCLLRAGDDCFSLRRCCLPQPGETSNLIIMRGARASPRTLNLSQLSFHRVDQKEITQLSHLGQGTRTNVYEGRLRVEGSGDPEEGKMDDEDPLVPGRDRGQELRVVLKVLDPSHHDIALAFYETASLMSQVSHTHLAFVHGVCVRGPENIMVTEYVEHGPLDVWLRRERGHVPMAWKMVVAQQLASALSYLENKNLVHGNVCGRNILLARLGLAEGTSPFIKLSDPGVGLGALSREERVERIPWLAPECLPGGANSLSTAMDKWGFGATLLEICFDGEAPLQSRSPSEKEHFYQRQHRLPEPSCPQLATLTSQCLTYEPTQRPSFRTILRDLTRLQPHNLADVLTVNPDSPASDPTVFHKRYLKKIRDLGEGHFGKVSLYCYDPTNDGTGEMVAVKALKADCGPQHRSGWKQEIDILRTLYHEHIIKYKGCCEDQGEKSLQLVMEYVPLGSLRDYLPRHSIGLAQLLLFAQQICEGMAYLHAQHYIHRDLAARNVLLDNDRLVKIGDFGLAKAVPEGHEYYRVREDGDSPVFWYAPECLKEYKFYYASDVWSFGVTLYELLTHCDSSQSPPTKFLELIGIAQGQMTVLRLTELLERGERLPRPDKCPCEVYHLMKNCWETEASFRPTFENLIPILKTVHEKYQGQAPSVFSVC

[9] = target: T2, Dual specificity protein kinase TTK (Homo sapiens) (UniProt P33981); conditions: at 1 µM;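 further: reported figures are mean TTK inhibition at 1 µM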
T2 sequence (whole entry): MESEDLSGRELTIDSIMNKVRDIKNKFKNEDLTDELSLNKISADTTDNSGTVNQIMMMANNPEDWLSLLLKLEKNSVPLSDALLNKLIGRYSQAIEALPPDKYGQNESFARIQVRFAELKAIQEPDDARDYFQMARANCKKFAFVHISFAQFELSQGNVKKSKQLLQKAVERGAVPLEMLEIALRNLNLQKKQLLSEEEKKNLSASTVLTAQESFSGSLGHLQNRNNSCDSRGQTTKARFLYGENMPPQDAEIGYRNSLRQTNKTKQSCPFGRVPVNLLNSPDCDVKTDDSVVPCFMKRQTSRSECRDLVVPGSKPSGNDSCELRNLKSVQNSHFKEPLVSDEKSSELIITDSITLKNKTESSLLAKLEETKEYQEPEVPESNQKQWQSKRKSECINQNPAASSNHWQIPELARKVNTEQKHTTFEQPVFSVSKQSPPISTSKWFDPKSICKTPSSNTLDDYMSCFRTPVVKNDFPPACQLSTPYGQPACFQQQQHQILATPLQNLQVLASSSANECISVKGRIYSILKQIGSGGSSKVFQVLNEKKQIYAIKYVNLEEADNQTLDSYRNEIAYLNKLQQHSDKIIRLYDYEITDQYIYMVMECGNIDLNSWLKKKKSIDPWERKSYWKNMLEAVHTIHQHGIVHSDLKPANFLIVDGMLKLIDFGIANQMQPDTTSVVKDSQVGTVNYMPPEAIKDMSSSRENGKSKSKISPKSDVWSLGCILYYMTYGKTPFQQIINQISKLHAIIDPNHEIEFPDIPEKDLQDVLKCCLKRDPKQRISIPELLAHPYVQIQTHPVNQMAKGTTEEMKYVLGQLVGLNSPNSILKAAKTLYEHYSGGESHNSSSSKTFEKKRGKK

[10] = target: T3, Aurora kinase A (Homo sapiens) (UniProt O14965); conditions: at 0.1 µM
T3 sequence (whole entry): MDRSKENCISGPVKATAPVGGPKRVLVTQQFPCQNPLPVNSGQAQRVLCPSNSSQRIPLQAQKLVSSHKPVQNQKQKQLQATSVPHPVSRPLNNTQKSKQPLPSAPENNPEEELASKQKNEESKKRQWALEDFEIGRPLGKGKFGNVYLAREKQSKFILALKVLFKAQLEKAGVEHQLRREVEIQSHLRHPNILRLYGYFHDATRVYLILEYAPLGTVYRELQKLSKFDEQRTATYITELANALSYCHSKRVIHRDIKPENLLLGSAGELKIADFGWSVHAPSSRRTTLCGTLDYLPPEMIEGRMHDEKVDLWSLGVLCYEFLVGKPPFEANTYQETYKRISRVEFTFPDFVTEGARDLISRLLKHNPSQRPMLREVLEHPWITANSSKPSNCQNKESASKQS

[11] = target: T3, Aurora kinase A (Homo sapiens); conditions: at 1 µM
[12] = target: Aurora kinase B (Homo sapiens) (UniProt Q96GD4); conditions: at 0.1 µM
Sequence of Aurora kinase B (Homo sapiens) (Q96GD4 whole entry): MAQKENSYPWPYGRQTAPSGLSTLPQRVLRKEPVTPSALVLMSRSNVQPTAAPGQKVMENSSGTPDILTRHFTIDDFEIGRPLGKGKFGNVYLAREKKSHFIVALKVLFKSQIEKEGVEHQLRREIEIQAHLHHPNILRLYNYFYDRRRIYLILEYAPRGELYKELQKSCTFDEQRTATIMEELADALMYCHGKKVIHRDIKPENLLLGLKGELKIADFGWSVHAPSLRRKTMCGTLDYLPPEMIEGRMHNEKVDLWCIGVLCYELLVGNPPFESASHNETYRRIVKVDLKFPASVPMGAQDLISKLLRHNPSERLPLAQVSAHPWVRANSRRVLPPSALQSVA

[13] = target: Aurora kinase B (Homo sapiens) (UniProt Q96GD4); conditions: at 1 µM
[14] = target: T4, Aurora kinase C (Homo sapiens) (UniProt Q9UQB9); conditions: at 0.1 µM
T4 sequence (whole entry): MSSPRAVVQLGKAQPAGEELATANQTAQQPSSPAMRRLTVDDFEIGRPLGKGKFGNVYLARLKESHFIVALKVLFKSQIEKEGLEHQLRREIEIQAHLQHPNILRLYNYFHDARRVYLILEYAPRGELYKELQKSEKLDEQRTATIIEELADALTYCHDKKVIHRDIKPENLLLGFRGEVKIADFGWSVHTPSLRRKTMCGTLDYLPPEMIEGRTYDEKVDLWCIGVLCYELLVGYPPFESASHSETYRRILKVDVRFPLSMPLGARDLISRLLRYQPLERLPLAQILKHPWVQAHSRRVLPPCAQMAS

[15] = target: T4, Aurora kinase C (Homo sapiens); conditions: at 1 µM
[16] = target: Serine/threonine-protein kinase 10 (Homo sapiens) (UniProt O94804); conditions: at 0.1 µM
Sequence of Serine/threonine-protein kinase 10 (Homo sapiens) (O94804 whole entry, looked up): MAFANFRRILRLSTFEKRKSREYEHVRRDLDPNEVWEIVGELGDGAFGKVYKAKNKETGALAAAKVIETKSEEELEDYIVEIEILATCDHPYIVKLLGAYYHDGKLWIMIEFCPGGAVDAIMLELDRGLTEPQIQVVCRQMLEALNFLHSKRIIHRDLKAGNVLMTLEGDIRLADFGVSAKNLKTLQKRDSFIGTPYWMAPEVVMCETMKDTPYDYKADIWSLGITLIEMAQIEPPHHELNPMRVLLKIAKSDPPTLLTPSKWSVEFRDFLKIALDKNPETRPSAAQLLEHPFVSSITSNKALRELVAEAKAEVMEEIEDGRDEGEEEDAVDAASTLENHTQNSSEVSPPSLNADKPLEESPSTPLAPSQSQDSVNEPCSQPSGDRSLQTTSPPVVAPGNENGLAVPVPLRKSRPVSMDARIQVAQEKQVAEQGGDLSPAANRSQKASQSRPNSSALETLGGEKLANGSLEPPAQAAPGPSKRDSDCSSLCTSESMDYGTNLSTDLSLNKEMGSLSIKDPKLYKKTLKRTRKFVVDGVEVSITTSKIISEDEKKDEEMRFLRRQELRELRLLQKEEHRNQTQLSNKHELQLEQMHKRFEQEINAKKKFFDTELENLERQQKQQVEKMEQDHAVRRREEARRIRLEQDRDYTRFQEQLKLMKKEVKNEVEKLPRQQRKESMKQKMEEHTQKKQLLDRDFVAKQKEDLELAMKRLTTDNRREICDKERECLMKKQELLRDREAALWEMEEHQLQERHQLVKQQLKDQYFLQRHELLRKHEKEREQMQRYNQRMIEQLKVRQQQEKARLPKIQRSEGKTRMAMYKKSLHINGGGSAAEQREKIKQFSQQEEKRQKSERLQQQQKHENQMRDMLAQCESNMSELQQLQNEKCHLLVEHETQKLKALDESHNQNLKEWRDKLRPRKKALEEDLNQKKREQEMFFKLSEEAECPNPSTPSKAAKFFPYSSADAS

[17] = target: Serine/threonine-protein kinase 10 (Homo sapiens) (UniProt O94804); conditions: at 1 µM
[18] = target: T5, Mitogen-activated protein kinase kinase kinase kinase 2 (Homo sapiens) (UniProt Q12851); conditions: at 0.1 µM
T5 sequence (whole entry): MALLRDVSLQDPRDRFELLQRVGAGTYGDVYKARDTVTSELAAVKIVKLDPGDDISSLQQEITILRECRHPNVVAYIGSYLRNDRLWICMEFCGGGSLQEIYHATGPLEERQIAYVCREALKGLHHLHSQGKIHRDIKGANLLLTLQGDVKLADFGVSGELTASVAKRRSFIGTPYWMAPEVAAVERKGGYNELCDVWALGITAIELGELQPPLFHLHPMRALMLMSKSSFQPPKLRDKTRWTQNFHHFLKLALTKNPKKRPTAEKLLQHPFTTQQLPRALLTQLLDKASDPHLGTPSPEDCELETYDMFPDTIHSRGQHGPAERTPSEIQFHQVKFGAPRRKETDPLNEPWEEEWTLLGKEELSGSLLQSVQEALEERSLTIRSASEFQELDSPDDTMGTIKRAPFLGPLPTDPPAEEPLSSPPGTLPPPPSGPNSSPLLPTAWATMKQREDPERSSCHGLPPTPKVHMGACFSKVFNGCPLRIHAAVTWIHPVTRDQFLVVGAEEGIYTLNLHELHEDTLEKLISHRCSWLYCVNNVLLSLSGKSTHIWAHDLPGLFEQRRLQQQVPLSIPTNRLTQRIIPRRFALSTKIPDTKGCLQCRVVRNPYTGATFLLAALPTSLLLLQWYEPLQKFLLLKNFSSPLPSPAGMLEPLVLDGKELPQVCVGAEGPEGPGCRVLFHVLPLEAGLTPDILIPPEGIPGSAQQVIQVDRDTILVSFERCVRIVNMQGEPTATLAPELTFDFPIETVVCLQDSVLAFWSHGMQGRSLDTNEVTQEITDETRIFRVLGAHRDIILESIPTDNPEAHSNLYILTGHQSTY

[19] = target: T5, Mitogen-activated protein kinase kinase kinase kinase 2 (Homo sapiens); conditions: at 1 µM
[20] = target: Mitogen-activated protein kinase kinase kinase kinase 4 (Homo sapiens) (UniProt O95819); conditions: at 0.1 µM

Sequence of BDNF/NT-3 growth factors receptor (Homo sapiens) (Q16620 32-822 limits assumed): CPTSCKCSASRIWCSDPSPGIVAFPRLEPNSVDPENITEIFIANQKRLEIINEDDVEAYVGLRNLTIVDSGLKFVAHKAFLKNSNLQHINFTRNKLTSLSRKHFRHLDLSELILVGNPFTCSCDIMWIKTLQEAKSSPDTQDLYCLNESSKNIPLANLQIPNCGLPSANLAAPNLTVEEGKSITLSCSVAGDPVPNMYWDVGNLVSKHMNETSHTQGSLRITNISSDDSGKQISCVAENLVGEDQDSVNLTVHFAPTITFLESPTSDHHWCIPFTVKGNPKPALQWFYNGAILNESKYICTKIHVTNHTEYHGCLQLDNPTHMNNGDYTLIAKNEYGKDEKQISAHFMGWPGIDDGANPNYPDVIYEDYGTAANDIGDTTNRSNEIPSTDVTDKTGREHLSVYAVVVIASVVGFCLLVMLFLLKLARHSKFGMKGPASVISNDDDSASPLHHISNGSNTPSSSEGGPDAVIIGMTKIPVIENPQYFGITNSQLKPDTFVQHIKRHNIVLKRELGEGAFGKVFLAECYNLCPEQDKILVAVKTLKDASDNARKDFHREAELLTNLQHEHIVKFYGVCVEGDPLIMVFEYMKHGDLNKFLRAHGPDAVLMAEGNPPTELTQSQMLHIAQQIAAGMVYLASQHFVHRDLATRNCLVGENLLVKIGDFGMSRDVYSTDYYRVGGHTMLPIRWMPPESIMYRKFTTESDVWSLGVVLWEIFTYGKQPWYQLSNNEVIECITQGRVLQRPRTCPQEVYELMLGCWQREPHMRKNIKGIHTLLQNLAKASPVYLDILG
Sequence of High affinity nerve growth factor receptor (Homo sapiens) (P04629 33-796 limits assumed): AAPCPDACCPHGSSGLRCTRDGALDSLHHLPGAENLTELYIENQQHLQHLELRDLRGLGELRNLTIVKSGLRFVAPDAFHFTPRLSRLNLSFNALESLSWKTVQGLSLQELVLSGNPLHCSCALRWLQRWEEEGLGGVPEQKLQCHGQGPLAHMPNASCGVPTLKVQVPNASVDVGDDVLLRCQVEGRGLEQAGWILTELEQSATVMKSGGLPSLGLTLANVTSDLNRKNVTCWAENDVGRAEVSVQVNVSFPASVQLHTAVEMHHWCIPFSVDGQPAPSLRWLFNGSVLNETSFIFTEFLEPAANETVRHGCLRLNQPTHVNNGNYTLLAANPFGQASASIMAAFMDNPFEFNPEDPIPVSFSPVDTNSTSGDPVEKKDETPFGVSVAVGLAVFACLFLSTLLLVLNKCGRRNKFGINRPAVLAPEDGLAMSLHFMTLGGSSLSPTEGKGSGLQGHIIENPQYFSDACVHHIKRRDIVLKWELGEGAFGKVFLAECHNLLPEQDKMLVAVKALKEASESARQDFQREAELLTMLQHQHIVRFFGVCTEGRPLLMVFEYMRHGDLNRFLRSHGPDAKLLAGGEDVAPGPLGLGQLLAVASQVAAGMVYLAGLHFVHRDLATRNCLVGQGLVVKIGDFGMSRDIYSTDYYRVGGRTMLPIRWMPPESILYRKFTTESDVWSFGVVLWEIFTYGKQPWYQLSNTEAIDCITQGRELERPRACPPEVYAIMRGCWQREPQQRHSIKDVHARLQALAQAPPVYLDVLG

| SMILES | inhibition [1] | inhibition [2] | inhibition [3] | inhibition [4] | inhibition [5] | inhibition [6] | inhibition [7] | inhibition [8] | inhibition [9] | inhibition [10] | inhibition [11] | inhibition [12] | inhibition [13] | inhibition [14] | inhibition [15] | inhibition [16] | inhibition [17] | inhibition [18] | inhibition [19] | inhibition [20] |
| --- | --- | --- | --- | --- | --- | --- | --- | --- | --- | --- | --- | --- | --- | --- | --- | --- | --- | --- | --- | --- |
| NS(=O)(=O)c1ccc(Nc2cc(-c3cccc(O)c3)n[nH]2)cc1 | 10.5% | 5.48% | 12.6% | 5.55% | 14.4% | 2.77% | 2.95% | -9.08% | 0.24% | 3.17% | 17.2% | 9.52% | 19.4% | 7.83% | 19.6% | 6.23% | 8.5% | 2.13% | 10.7% | 7.82% |
| c1ccc(Nc2ncc(-c3ccccc3)o2)cc1 | 6.98% | 2.68% | 9.78% | 4.23% | 8.89% | 2.01% | 6.4% | -2.68% | 16.1% | 2.24% | 15.2% | 3.84% | 10.3% | 0.81% | 16% | 3.84% | 9.44% | 1.03% | 5.7% | 5.9% |
| CCS(=O)(=O)c1ccc(OC)c(Nc2nccc(N(C)c3ccc4c(C)n[nH]c4c3)n2)c1 | 11.7% | 5.19% | 14.1% | 4.34% | 17.5% | 1.6% | 26.2% | -6.13% | 11.9% | 4.98% | 6.77% | 3.25% | 7.33% | 6.61% | 28.2% | 43.4% | 83% | 0.17% | 12.7% | 4.51% |
| NS(=O)(=O)c1cccc(-c2cc3ccncc3cc2OCc2ccccc2)c1 | 5.54% | 2.94% | 6.23% | 1.81% | 6.72% | 4.1% | 10.2% | -2.99% | 11.2% | 3.18% | 16.9% | 7.33% | 17.9% | 8.37% | 12.4% | 8.31% | 10.8% | 3.01% | 10.2% | 7.44% |
| Nc1ccc(C#Cc2cncnc2Nc2ccc(OCc3cccc(F)c3)c(Cl)c2)cc1 | 0.62% | 1.89% | 1.57% | 2.2% | 1.81% | -1.58% | 2.93% | 0.67% | 6.25% | 2.18% | 0.03% | 3.38% | 1.27% | 0.25% | 2.24% | 5.13% | 6.55% | 0.2% | 1.98% | 2.07% |
| CS(=O)(=O)Nc1cccc(-c2ccc3c(NC(=O)C4CC4)n[nH]c3c2)c1 | 2.02% | 0.05% | 0.23% | -0.22% | 5.08% | -1.12% | 2.67% | 0.85% | 5.01% | 2.68% | 12.4% | 1.84% | 3.58% | 1.43% | 15.6% | 3.13% | 10.2% | 1.94% | 2.98% | 2.8% |
| CN(C)c1cc2c(Nc3ccc4c(cnn4Cc4ccccc4)c3)ncnc2cn1 | 1.97% | 1.16% | 0.6% | 2.13% | 1.66% | 3.19% | 4.31% | -2.71% | 6.41% | -1.73% | 12.8% | -0.85% | 8.49% | 2.76% | 27.6% | 6.27% | 13.9% | 0.85% | 0.49% | 2.93% |
| c1ccc(Cc2nc3ccc(Nc4ncnc5ccccc45)cc3[nH]2)cc1 | 0.18% | 2.44% | 3.35% | -0.16% | 2.9% | 2.03% | 4.47% | -9.76% | 19% | 2.6% | 11.6% | 5.89% | 11% | 4.08% | 7.02% | 4.04% | 8.14% | 0.75% | 6.22% | 4.28% |
| NC(=O)c1cccc(Nc2nccc(Nc3cccc(F)c3)n2)c1 | 2.65% | 1.46% | 14.8% | -1.62% | 5.94% | 6.53% | 29% | 3.52% | 6.29% | 14.9% | 65.5% | 12.6% | 49.3% | 25.6% | 85.2% | -0.14% | 12.3% | 0.98% | 14.1% | 8.77% |
| Nc1nccc(-c2c(-c3ccc(F)cc3)ncn2CCCN2CCOCC2)n1 | 2.15% | 1.18% | 6.6% | 0.23% | 4.59% | 3% | 3.47% | -3.95% | 6.61% | 3.86% | 8.99% | 2.68% | 4.99% | 0.25% | -2.92% | 3.38% | 7.74% | 2.02% | -0.39% | 3.81% |
| O=S(=O)(CCOCc1ccc(-c2ccc3ncnc(Nc4ccc(OCc5cccc(F)c5)c(Cl)c4)c3c2)o1)c1ccccc1 | 3.9% | 2.42% | 2.72% | 0.35% | 0.31% | -0.26% | 2.63% | -3.63% | 11% | 1.6% | 2.01% | 2.69% | 7.69% | -0.03% | 5.99% | 2.38% | 5.21% | 0.66% | 3.12% | 6.19% |
| COc1cccc(-n2ncc3c(N/N=C/c4ccc(C)cc4)ncnc32)c1 | 5.28% | 3.97% | 5.08% | 3.96% | 2.64% | 7.7% | 7.5% | -1.37% | 19.1% | 3.98% | 11.8% | 4.27% | 6.65% | 1.92% | 4.66% | 5.12% | 10.9% | 0.91% | 4.23% | 4.74% |
